# In the supplement of paper PMC8728848:
# Only a selection was taken, and the strongest signals are over-represented in it overall.
# Assays:
# Assay in all cases: glycan array binding signal (z-score within array); higher = stronger binding
# Conditions in all cases: glycan notation: IUPAC condensed, linker removed
# [1] = molecular target: Fuc(a1-2)Gal(b1-3)GalNAc(b1-3)Gal
# Procedure, shortened: (§1)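 Glycan array data were curated from 3228 arrays in the Consortium for Functional Glycomics database and kept only where the protein sequence was available. Glycan names were converted to IUPAC-condensed notation, and columns mapping to the same glycan were averaged. The binding signal is a within-array Z-score, averaged across arrays of the same protein sequence at different concentrations or buffers and across linkers. Negative Z-scores can be read as non-binding.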
# [2] = molecular target: Fuc(a1-2)Gal(b1-3)GlcNAc(b1-3)[Gal(b1-4)GlcNAc(b1-6)]Gal(b1-4)Glc
# Procedure, shortened: as §1
# [3] = molecular target: Fuc(a1-2)Gal(b1-4)GlcNAc6S
# Procedure, shortened: as §1
# [4] = molecular target: Fuc(a1-2)Gal(b1-4)[Fuc(a1-3)]GlcNAc(b1-2)Man(a1-3)[Fuc(a1-2)Gal(b1-4)[Fuc(a1-3)]GlcNAc(b1-2)Man(a1-6)]Man(b1-4)GlcNAc(b1-4)[Fuc(a1-6)]GlcNAc
# Procedure, shortened: as §1
# [5] = molecular target: Fuc(a1-2)Gal6S(b1-3)GlcNAc6S
# Procedure, shortened: as §1
# [6] = molecular target: Fuc(a1-2)[Gal(a1-3)]Gal(b1-3)GlcNAc
# Procedure, shortened: as §1
# [7] = molecular target: Fuc(a1-2)[Gal(a1-3)]Gal(b1-4)GlcNAc
# Procedure, shortened: as §1
# [8] = molecular target: Fuc(a1-2)[Gal(a1-3)]Gal(b1-4)GlcNAc(b1-6)GalNAc
# Procedure, shortened: as §1
# [9] = molecular target: Fuc(a1-3)[Gal(b1-4)]Glc6S
# Procedure, shortened: as §1
# [10] = molecular target: Fuc(a1-3)[Gal(b1-4)]GlcNAc(b1-6)GalNAc
# Procedure, shortened: as §1
# [11] = molecular target: Fuc(a1-3)[Gal3S(b1-4)]Glc
# Procedure, shortened: as §1
# [12] = molecular target: Gal(a1-3)Gal(b1-4)GlcNAc(b1-2)Man
# Procedure, shortened: as §1
# Gal(b1-3)GlcNAc = molecular target: Gal(b1-3)GlcNAc
# Procedure, shortened: as §1
# [13] = molecular target: Gal(b1-3)GlcNAc(a1-3)Gal(b1-4)GlcNAc
# Procedure, shortened: as §1
# [14] = molecular target: Gal(b1-3)GlcNAc(b1-2)[Gal(b1-3)GlcNAc(b1-6)]Man(a1-6)[Gal(b1-3)GlcNAc(b1-2)Man(a1-3)]Man(b1-4)GlcNAc(b1-4)GlcNAc
# Procedure, shortened: as §1
# [15] = molecular target: Gal(b1-3)GlcNAc(b1-3)Gal(b1-4)GlcNAc(b1-2)[Gal(b1-3)GlcNAc(b1-3)Gal(b1-4)GlcNAc(b1-6)]Man(a1-6)[Gal(b1-3)GlcNAc(b1-3)Gal(b1-4)GlcNAc(b1-2)Man(a1-3)]Man(b1-4)GlcNAc(b1-4)[Fuc(a1-6)]GlcNAc
# Procedure, shortened: as §1
# [16] = molecular target: Gal(b1-3)[Fuc(a1-4)]GlcNAc(b1-2)Man
# Procedure, shortened: as §1
# [17] = molecular target: Gal(b1-3)[Fuc(a1-4)]GlcNAc(b1-3)Gal(b1-3)[Fuc(a1-4)]GlcNAc
# Procedure, shortened: as §1
# [18] = molecular target: Gal(b1-4)GlcNAc(b1-2)Man(a1-3)[Man(a1-6)]Man(b1-4)GlcNAc(b1-4)GlcNAc
# Procedure, shortened: as §1
# [19] = molecular target: Gal3S(b1-4)[Fuc(a1-3)]Glc6S
# Procedure, shortened: as §1
# Gal3S4S(b1-4)GlcNAc = molecular target: Gal3S4S(b1-4)GlcNAc
# Procedure, shortened: as §1
# Gal3S6S(b1-4)GlcNAc = molecular target: Gal3S6S(b1-4)GlcNAc
# Procedure, shortened: as §1
# Gal6S(b1-3)GlcNAc = molecular target: Gal6S(b1-3)GlcNAc
# Procedure, shortened: as §1
# Gal6S(b1-3)GlcNAc6S = molecular target: Gal6S(b1-3)GlcNAc6S
# Procedure, shortened: as §1
# Gal6S(b1-4)GlcNAc6S = molecular target: Gal6S(b1-4)GlcNAc6S
# Procedure, shortened: as §1
# GalNAc(a1-3)Gal = molecular target: GalNAc(a1-3)Gal
# Procedure, shortened: as §1
# [20] = molecular target: GalNAc(b1-3)Gal(a1-6)Gal(b1-4)Glc
# Procedure, shortened: as §1
# [21] = molecular target: GlcNAc(a1-3)Gal(b1-4)GlcNAc
# Procedure, shortened: as §1
# [22] = molecular target: GlcNAc(a1-4)Gal(b1-3)GlcNAc
# Procedure, shortened: as §1
# [23] = molecular target: GlcNAc(a1-4)Gal(b1-4)GlcNAc(b1-3)Gal(b1-4)[Fuc(a1-3)]GlcNAc(b1-3)Gal(b1-4)[Fuc(a1-3)]GlcNAc
# Procedure, shortened: as §1
# [24] = molecular target: GlcNAc(b1-2)Gal(b1-3)GalNAc
# Procedure, shortened: as §1
# [25] = molecular target: Man(a1-3)[Man(a1-6)]Man(a1-6)[Man(a1-2)Man(a1-3)]Man(b1-4)GlcNAc(b1-4)GlcNAc
# Procedure, shortened: as §1
# [26] = molecular target: Man(a1-3)[Man(a1-6)]Man(a1-6)[Man(a1-3)]Man
# Procedure, shortened: as §1
# [27] = molecular target: Neu5Ac(a2-3)Gal(b1-3)GlcNAc(b1-2)Man(a1-3)[Neu5Ac(a2-3)Gal(b1-3)GlcNAc(b1-2)Man(a1-6)]Man(b1-4)GlcNAc(b1-4)GlcNAc
# Procedure, shortened: as §1
# Neu5Ac(a2-3)Gal(b1-4)Glc = molecular target: Neu5Ac(a2-3)Gal(b1-4)Glc
# Procedure, shortened: as §1
# [28] = molecular target: Neu5Ac(a2-3)Gal(b1-4)GlcNAc(b1-2)Man
# Procedure, shortened: as §1
# [29] = molecular target: Neu5Ac(a2-3)Gal(b1-4)GlcNAc(b1-2)[Neu5Ac(a2-3)Gal(b1-4)GlcNAc(b1-4)]Man(a1-3)[GlcNAc(b1-4)][Neu5Ac(a2-3)Gal(b1-4)GlcNAc(b1-2)[Neu5Ac(a2-3)Gal(b1-4)GlcNAc(b1-6)]Man(a1-6)]Man(b1-4)GlcNAc(b1-4)GlcNAc
# Procedure, shortened: as §1
# [30] = molecular target: Neu5Ac(a2-3)Gal(b1-4)GlcNAc(b1-2)[Neu5Ac(a2-3)Gal(b1-4)GlcNAc(b1-4)]Man(a1-3)[GlcNAc(b1-4)][Neu5Ac(a2-3)Gal(b1-4)GlcNAc(b1-4)Man(a1-6)]Man(b1-4)GlcNAc(b1-4)GlcNAc
# Procedure, shortened: as §1
# [31] = molecular target: Neu5Ac(a2-3)Gal(b1-4)[Fuc(a1-3)]GlcNAc(b1-2)Man
# Procedure, shortened: as §1
# [32] = molecular target: Neu5Ac(a2-3)[Neu5Ac(a2-6)]GalNAc
# Procedure, shortened: as §1
# [33] = molecular target: Neu5Ac(a2-6)Gal(b1-4)GlcNAc(b1-2)Man(a1-3)Man(b1-4)GlcNAc(b1-4)GlcNAc
# Procedure, shortened: as §1
# [34] = molecular target: Neu5Ac(a2-6)GalNAc(b1-4)GlcNAc
# Procedure, shortened: as §1
# Neu5Ac(a2-8)Neu5Ac = molecular target: Neu5Ac(a2-8)Neu5Ac
# Procedure, shortened: as §1
# [35] = molecular target: Neu5Ac(a2-8)Neu5Ac(a2-3)Gal(b1-4)GlcNAc
# Procedure, shortened: as §1
# [36] = molecular target: Neu5Ac(a2-8)Neu5Ac(a2-8)Neu5Ac(a2-3)[GalNAc(b1-4)]Gal(b1-4)Glc
# Procedure, shortened: as §1
# Neu5Gc(a2-3)Gal(b1-4)Glc = molecular target: Neu5Gc(a2-3)Gal(b1-4)Glc
# Procedure, shortened: as §1
# [37] = molecular target: Neu5Gc(a2-3)Gal(b1-4)GlcNAc(b1-3)Gal(b1-4)GlcNAc(b1-2)Man(a1-3)[Neu5Gc(a2-3)Gal(b1-4)GlcNAc(b1-3)Gal(b1-4)GlcNAc(b1-2)Man(a1-6)]Man(b1-4)GlcNAc(b1-4)GlcNAc
# Procedure, shortened: as §1
# Neu5Gc(a2-6)GalNAc = molecular target: Neu5Gc(a2-6)GalNAc
# Procedure, shortened: as §1
binder,measurement,setting,value
Epa3to2 (Candida glabrata) (protein) MGSSHHHHHHSSGLVPRGSHMKRELSSQNPFGYPIGCSPQDVAIIPGLTMELYSYPIVSGTPPNCYDASYVDPEYPRTGYLKRKMVGKSTGVTGNLNYKYSVEKACMVKYGNLPAGYNYNEPLTVSNFTMILYGYFKAQTTGLHTFFVNADDLLYINFGAGNAFDCCKREDSKTKLGEYVAYDIWHVDSSKNKVSLFLEKDLYYPIRMFFNNRDNNSSLDLSFSVNGATDQISDFSGYLYSVPDQPDTCPAHIGYDTTCR,glycan array binding signal (z-score),[1],3.03
same,glycan array binding signal (z-score),[2],1.2
same,glycan array binding signal (z-score),[3],-0.709
same,glycan array binding signal (z-score),[4],2.47
same,glycan array binding signal (z-score),[5],2.11
same,glycan array binding signal (z-score),[6],-0.392
same,glycan array binding signal (z-score),[7],-0.27
same,glycan array binding signal (z-score),[8],-0.714
same,glycan array binding signal (z-score),[9],0.316
same,glycan array binding signal (z-score),[10],-1.35
same,glycan array binding signal (z-score),[11],0.878
same,glycan array binding signal (z-score),[12],-0.911
same,glycan array binding signal (z-score),Gal(b1-3)GlcNAc,-0.751
same,glycan array binding signal (z-score),[13],-0.807
same,glycan array binding signal (z-score),[14],0.52
same,glycan array binding signal (z-score),[15],0.293
same,glycan array binding signal (z-score),[16],0.761
same,glycan array binding signal (z-score),[17],-1.46
same,glycan array binding signal (z-score),[18],0.07
same,glycan array binding signal (z-score),[19],0.958
same,glycan array binding signal (z-score),Gal3S4S(b1-4)GlcNAc,-0.354
same,glycan array binding signal (z-score),Gal3S6S(b1-4)GlcNAc,2.42
same,glycan array binding signal (z-score),Gal6S(b1-3)GlcNAc,0.814
same,glycan array binding signal (z-score),Gal6S(b1-3)GlcNAc6S,3.65
same,glycan array binding signal (z-score),Gal6S(b1-4)GlcNAc6S,2.45
same,glycan array binding signal (z-score),GalNAc(a1-3)Gal,1.49
same,glycan array binding signal (z-score),[20],1.12
same,glycan array binding signal (z-score),[21],-1.07
same,glycan array binding signal (z-score),[22],-1.92
same,glycan array binding signal (z-score),[23],2.65
same,glycan array binding signal (z-score),[24],-1.16
same,glycan array binding signal (z-score),[25],3.92
same,glycan array binding signal (z-score),[26],0.52
same,glycan array binding signal (z-score),[27],-0.658
same,glycan array binding signal (z-score),Neu5Ac(a2-3)Gal(b1-4)Glc,7.38
same,glycan array binding signal (z-score),[28],2.24
same,glycan array binding signal (z-score),[29],1.37
same,glycan array binding signal (z-score),[30],-0.302
same,glycan array binding signal (z-score),[31],-0.793
same,glycan array binding signal (z-score),[32],-1.13
same,glycan array binding signal (z-score),[33],2.19
same,glycan array binding signal (z-score),[34],-0.698
same,glycan array binding signal (z-score),Neu5Ac(a2-8)Neu5Ac,1.01
same,glycan array binding signal (z-score),[35],0.968
same,glycan array binding signal (z-score),[36],0.534
same,glycan array binding signal (z-score),Neu5Gc(a2-3)Gal(b1-4)Glc,0.038
same,glycan array binding signal (z-score),[37],-0.277
same,glycan array binding signal (z-score),Neu5Gc(a2-6)GalNAc,2.12
